Laboratory results: PubChem BioAssay AID489012 (National Center for Advancing Translational Sciences (NCATS), 2010)
Inconclusive results are not listed. Entries that show only a call come without a potency. Activity calls are given as the source filed them. Calls follow the shape of the dose curve; as a rule, active = well fitted activation curve with a large enough effect; inconclusive = small, poorly fitted or top-dose-only effect; inactive = no such curve, though single readings can be large or run the other way.

Target: Relaxin receptor 1 (Homo sapiens) (UniProt Q9HBX9)
Sequence (Q9HBX9 whole entry, looked up): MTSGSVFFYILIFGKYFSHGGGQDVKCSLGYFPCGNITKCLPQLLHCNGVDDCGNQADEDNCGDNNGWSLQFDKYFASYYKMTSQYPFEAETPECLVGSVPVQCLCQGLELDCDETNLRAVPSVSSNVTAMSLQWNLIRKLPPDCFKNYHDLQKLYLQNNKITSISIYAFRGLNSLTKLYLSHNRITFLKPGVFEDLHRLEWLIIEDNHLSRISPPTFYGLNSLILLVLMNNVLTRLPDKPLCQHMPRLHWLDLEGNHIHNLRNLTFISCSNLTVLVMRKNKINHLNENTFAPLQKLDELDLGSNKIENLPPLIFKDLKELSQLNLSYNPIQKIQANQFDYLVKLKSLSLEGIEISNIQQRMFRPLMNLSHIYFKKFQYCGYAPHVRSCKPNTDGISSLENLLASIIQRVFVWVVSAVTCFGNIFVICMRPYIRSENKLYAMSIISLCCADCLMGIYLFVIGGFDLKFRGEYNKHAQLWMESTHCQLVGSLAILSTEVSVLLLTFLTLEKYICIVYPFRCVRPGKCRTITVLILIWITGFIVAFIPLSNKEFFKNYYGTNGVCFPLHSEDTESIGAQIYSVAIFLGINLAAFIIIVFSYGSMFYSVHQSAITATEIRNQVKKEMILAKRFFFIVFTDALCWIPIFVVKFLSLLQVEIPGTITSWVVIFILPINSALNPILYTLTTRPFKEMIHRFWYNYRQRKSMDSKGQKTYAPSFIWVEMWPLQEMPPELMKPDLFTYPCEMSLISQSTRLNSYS
Assay: qHTS Assay for Agonists of the Relaxin Receptor RXFP1: RXFP1 Hit Validation; also: nearly all actives have a fitted effect of over 65% in size;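 as to activation: cAMP rise lowers the TR-FRET signal in lysed cells with PDE4 inhibitor present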
Settings: HEK293T-RXFP1 cAMP TR-FRET, 30 min; series mostly up to 115 µM
Potency is read from the fitted curve at half-maximal effect.

| SMILES | Potency |
| --- | --- |
| O=C(NCc1nnc2c(C(F)(F)F)cc(Cl)cn12)c1cccnc1 | inactive |
| O=C(Nc1ccccc1C(=O)N1CCN(c2ccccc2)CC1)c1ccco1 | inactive |
| COc1cccc(C(=O)CSc2nnc(-c3cc(OC)cc(OC)c3)o2)c1 | 13.8 µM (active) |
| CCCC(=O)Nc1ncnc2c1ncn2[C@@H]1O[C@@H]2OP(=O)(O)OC[C@H]2[C@H]1OC(=O)CCC | 0.346 µM (active) |
| Cc1noc(NS(=O)(=O)c2ccc(N3Cc4ccccc4C3=O)cc2)c1C | 11.9 µM (active) |
| COc1ccccc1CNS(=O)(=O)c1cc(CN2C(=O)c3cccnc3C2=O)ccc1OC | 30.9 µM (active) |
| O=C(Nc1ccccc1C(=O)NCc1ccco1)c1ccccc1 | inactive |
| CN(C)c1ccc(NC(=O)C2C3C=CC(C3)C2C(=O)O)cc1 (stereo unspecified) | inactive |
| Cn1c(N)c(C(=O)CSc2nnc(NC3CCCCC3)s2)c(=O)n(C)c1=O | inactive |
| Nc1ncnc2c1ncn2[C@@H]1O[C@H](COS(=O)(=O)O)[C@@H](O)[C@H]1O | 6.9 µM (active) |
| Cc1ccc(C(=O)Nc2cccc(C(F)(F)F)c2)cc1NC(=O)c1cnnc2ccccc12 | inactive |
| Cc1ccnc(NS(=O)(=O)c2ccc(N3C(=O)c4ccccc4C3=O)cc2)n1 | 18.8 µM (active) |
| O=c1oc2cc(O)c(Cl)cc2c2ccccc12 | 6.9 µM (active) |
| Cc1cc(C(=O)COC(=O)Cn2cnc3c2c(=O)n(C)c(=O)n3C)c(C)n1C | 30.9 µM (active) |
| O=C(Cn1cnc2c(nnn2-c2ccc(F)cc2)c1=O)NCC1CCCO1 (stereo unspecified) | 8.7 µM (active) |
| COc1cc(-c2nnc(SCC(=O)N(C)C3CCS(=O)(=O)C3)o2)cc(OC)c1OC (stereo unspecified) | inactive |
| Cc1ccc(Cl)cc1NC(=O)CCCN1C(=O)c2cccnc2C1=O | inactive |
| N#Cc1c(N)nc(SCC(=O)C23CC4CC(CC(C4)C2)C3)c(C#N)c1-c1ccc(Cl)cc1 | 9.74 µM (active) |

| SMILES | Potency |
| --- | --- |
| Cc1cc(C)nc(NS(=O)(=O)c2ccc(N3C(=O)c4ccccc4C3=O)cc2)n1 | 29.8 µM (active) |
| O=S(=O)(c1cccc(-c2cn3cccnc3n2)c1)N1CCOCC1 | 27.5 µM (active) |
| COc1cccc(CNC(=O)c2ccc(CS(=O)Cc3ccc(C)cc3)o2)c1 (stereo unspecified) | inactive |
| C=CCOc1c(Cl)cc(CNc2ccc(N(C)C)cc2)cc1OC | inactive |
| COc1ccc(CCn2c(=N)c(C(=O)NCC3CCCO3)cc3c(=O)n4cccc(C)c4nc32)cc1 (stereo unspecified) | inactive |
| Cc1cc(C)nc(NS(=O)(=O)c2ccc(NC(=O)c3nn(-c4ccccc4)ccc3=O)cc2)n1 | 24.5 µM (active) |
| Cc1ccc2cc(CN(C(=O)c3cccs3)c3ccccc3)c(=O)[nH]c2c1 | inactive |
| O=C(O)CNC(=O)c1ccccc1NC(=O)c1ccco1 | inactive |
| O=C(O)c1cccc(CSc2nnc(Cc3ccccc3)o2)c1 | inactive |
| N#CCCSc1ncnc2c1oc1ccccc12 | 19.4 µM (active) |
| COc1ccc(/C=C2/SC(=O)N(CC(=O)Nc3cc(C)on3)C2=O)cc1OC | inactive |
| CN(Cc1ccccc1)C(=O)c1ccccc1NC(=O)c1ccco1 | inactive |
| CCN(CC)c1ccc(S(=O)(=O)N2CCOCC2)cc1NC(=O)CSc1nncn1C | 12.3 µM (active) |
| O=C(NC1CCCCCC1)c1cc2c(=O)n3ccccc3nc2s1 | 34.6 µM (active) |
| Cc1cc(NC(=O)CSc2ncnc3c2cnn3-c2cccc(Cl)c2)no1 | inactive |
| c1ccc(-c2nnc(-c3ccccn3)c(-c3ccccn3)n2)nc1 | inactive |
| O=C(Nc1ccccc1C(=O)Nc1ccccc1C(=O)NCc1ccco1)c1ccco1 | 21.9 µM (active) |
| COC(=O)c1c(N2C(=O)CC(Sc3ncccc3C(=O)O)C2=O)sc(C)c1C (stereo unspecified) | inactive |
